In PubChem BioAssay (NCI) one finds growth data, which are given here for 14 compounds.

The panel holds about 83,000 compounds, 20% with a hit somewhere; the sample as a whole holds those more often.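 Method: cells in 96-well plates; compound added at one concentration; 48 h incubation; percent growth measured; values under 10 scored active.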 Unmarked numbers belong to inactive results. Active and inactive are the calls of the source.

Among the test systems are T-47D breast; BT-549 breast; MDA-MB-435 melanoma; SW-620 colon; MCF7 breast; HCT-116 colon; HCC-2998 colon; KM12 colon.
Common to all, as to assay: NCI-60 one-dose screen, 48 h (100 = growth as untreated, 0 = no growth, -100 = all killed)
Common to all, as to details: 10 µM unless noted

`CC1=C(C#N)C(C)(C)C(C#N)=C(C)N1`: the growth with T-47D breast is 96.6%; with BT-549 breast, 100%; in the assay on MDA-MB-435 melanoma it was 105%; with SW-620 colon, 102%; in the assay on MCF7 breast it was 96.7%; with HCT-116 colon it was 104%. The growth in the assay with HCC-2998 colon was 108%; in the assay on KM12 colon it was 103%.

With `COc1ccc(-n2cnc3c(sc4ncc(Cl)cc43)c2=O)cc1`, the growth is 86.1% in the assay on T-47D breast; 94.9% in the assay with BT-549 breast; 77.4% with MDA-MB-435 melanoma; 98.3% in the assay on SW-620 colon; 101% in the assay with MCF7 breast; 54.5% in the assay on HCT-116 colon. The growth with HCC-2998 colon was 116%; with KM12 colon, 55.1%.

With `O=c1oc2cc(OS(=O)(=O)c3ccccc3)c(Cl)cc2c2c1CCCCCC2`, the growth in the assay with T-47D breast was 73.9%; in the assay on BT-549 breast, 79.1%; in the assay on MDA-MB-435 melanoma it was 90%; with SW-620 colon, 98.1%; in the assay with MCF7 breast it was 90.6%; in the assay with HCT-116 colon, 74.8%. In addition, the growth with HCC-2998 colon was 106%; in the assay on KM12 colon, 92.1%.

With `O=S(=O)(NCCCNc1cc(-c2cn(-c3ccccc3)nc2-c2cccc(O)c2)ccn1)c1ccc(C(F)(F)F)cc1`, the growth is 35.1% in the assay on T-47D breast; 42.2% in the assay on BT-549 breast; 34.9% in the assay with MDA-MB-435 melanoma; 27.4% with SW-620 colon; 22% in the assay with MCF7 breast; 29% in the assay on HCT-116 colon. Further, the growth with HCC-2998 colon was -30.5% (active); in the assay on KM12 colon it was 23.3%.

Regarding `Clc1cccc(Cl)c1Cn1c(-c2cncs2)nc2ccccc21`, the growth in the assay on T-47D breast is 64.5%; with BT-549 breast, 85.1%; in the assay with MDA-MB-435 melanoma, 44.5%; with SW-620 colon it was 94%; in the assay with MCF7 breast it was 92.3%; in the assay with HCT-116 colon, 78.8%. The growth is 82.6% with HCC-2998 colon and 80.5% in the assay with KM12 colon.

`CCNc1nc(N2CC(=O)Nc3cc(OC)ccc32)c2ccccc2n1`: the growth in the assay on T-47D breast was 11.6%; in the assay with BT-549 breast it was -22.2% (active); in the assay with MDA-MB-435 melanoma, -25.8% (active); in the assay on SW-620 colon, 21.5%; with MCF7 breast, 3.09% (active); in the assay with HCT-116 colon it was -14.1% (active). The growth is -20.8% (active) in the assay with HCC-2998 colon and 4.88% (active) in the assay with KM12 colon.

On to `Nc1c(C(=O)c2ccc(F)cc2)sc2nc3c(cc12)CCCC3`, for which the growth is 79.9% in the assay on T-47D breast; 90.7% in the assay on BT-549 breast; 22.5% in the assay on MDA-MB-435 melanoma; 81% in the assay with SW-620 colon; 80.4% with MCF7 breast; 72.2% in the assay with HCT-116 colon. For the same compound, the growth is 76.7% with HCC-2998 colon and 66.2% with KM12 colon.

With `CC(C)C(C(=O)CCN(C)C)c1ccc(Cl)cc1` (configuration not stated), the growth was 82.9% with T-47D breast; 90.5% in the assay on BT-549 breast; 107% in the assay on MDA-MB-435 melanoma; 108% in the assay on SW-620 colon; 87.4% with MCF7 breast; 79.9% with HCT-116 colon. Also, the growth in the assay on HCC-2998 colon and in the assay with KM12 colon was 104% each time.

With `O=S=Nc1ccc([N+](=O)[O-])cc1`, the growth with T-47D breast is 76.2%; in the assay on BT-549 breast, 91.8%; in the assay on MDA-MB-435 melanoma it was 95.5%; with SW-620 colon, 93.4%; in the assay with MCF7 breast, 95.7%; in the assay on HCT-116 colon, 94%. In addition, the figures for the growth with HCC-2998 colon and in the assay with KM12 colon were 93.5% and 81.6%, respectively.

As to `CC(C)(C)c1cc(-c2nc3ccc(N4CCN(CCO)CC4)cc3[nH]2)cc(C(C)(C)C)c1O`, the growth is 60.6% in the assay with T-47D breast; 92% with BT-549 breast; 6.38% (active) in the assay on MDA-MB-435 melanoma; 9.88% (active) with SW-620 colon; 35.6% in the assay on MCF7 breast; 25.3% in the assay with HCT-116 colon. Moreover, the growth was 12.9% with HCC-2998 colon and 18.2% in the assay on KM12 colon.

Take `O=C(CNc1ccc(Cl)cc1)Nc1ccc(-c2nc3ccccc3s2)cc1`: the growth with T-47D breast was 4.58% (active); with BT-549 breast it was 16.7%; in the assay with MDA-MB-435 melanoma, 62.8%; in the assay on SW-620 colon, 22.6%; with MCF7 breast, 11.5%; in the assay on HCT-116 colon, 23.3%. In addition, the growth in the assay with HCC-2998 colon is -16.2% (active); with KM12 colon it was 80.7%.

Regarding `O=C1NC(Cc2c[nH]c3ccccc23)C(=O)N1Cc1ccc(Cl)cc1` (configuration not stated), the growth was 94.3% in the assay on T-47D breast; 96.3% in the assay on BT-549 breast; 92.2% with MDA-MB-435 melanoma; 98.4% with SW-620 colon; 98% with MCF7 breast; 93.4% in the assay with HCT-116 colon. In addition, the growth with HCC-2998 colon was 131%; with KM12 colon it was 99.3%.

As to `CC(=O)c1cc(C(=O)c2ccc3c(c2)Sc2ccccc2N3)c2cc(C)ccn12`, the growth was 61.7% with T-47D breast; -13.9% (active) with BT-549 breast; -19.7% (active) with MDA-MB-435 melanoma; 22.4% with SW-620 colon; 10.8% with MCF7 breast; -23.6% (active) with HCT-116 colon. The growth in the assay on HCC-2998 colon is 23.2%; in the assay with KM12 colon, 5.18% (active).

`CC/C=C\C/C=C\C[C@H](O)C/C=C1/C(=O)C=C[C@H]1C/C=C\CCC(=O)OC`: the growth is 16.7% [8.25 µM] in the assay on T-47D breast; 14.6% [8.25 µM] with BT-549 breast; -14.1% [8.25 µM] (active) in the assay with MDA-MB-435 melanoma; 6.55% [8.25 µM] (active) in the assay on SW-620 colon; 28.1% [8.25 µM] in the assay on MCF7 breast; -41.6% [8.25 µM] (active) in the assay with HCT-116 colon. Also, the results for the growth in the assay with HCC-2998 colon and in the assay on KM12 colon were 61.2% [8.25 µM] and 3.51% [8.25 µM] (active), respectively.
